Consider 38 compounds from PubChem BioAssay (Tox21).

Records with an inconclusive call do not appear. Unmarked numbers belong to inactive results. Calls follow the shape of the dose curve; as a rule, active = well fitted activation curve with a large enough effect in the signal ratio in the repeat runs (not every such curve was filed as active); inconclusive = weak or mixed curves; inactive = flat fitted curve, though single readings scatter; the % refers to the signal ratio.
% is scaled to controls: 0 for no effect and ±100 for the full control effect.

This test can be described thus: qHTS assay to identify small molecule agonists of H2AX (AID 1224845). Particulars: CHO-K1 phospho-H2AX Ser139 HTRF, 3 h; series mostly up to 154 µM; activation (H2AX phosphorylation): at the top concentration. Summed up:
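Wild-type CHO-K1 cells plated overnight, then exposed 3 hr at 37C to compounds at 15 concentrations (0.76% DMSO). Lysed, then HTRF anti-pH2AX(S139)-cryptate/anti-H2AX-d2 detection after 24 hr at room temperature; emissions 665 and 620 nm.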
In the case of `CC(=O)Nc1ccc(C)cc1`, the “activation (H2AX phosphorylation)” value was -3.59%. For the compound `CCC1COC(=O)O1` (stereo not drawn), the “activation (H2AX phosphorylation)” value was 1.22%.

In the case of `C[CH2][Ge]([Cl])([CH2]C)[CH2]C`, the “activation (H2AX phosphorylation)” value was -1.28%. On to `Cc1cccc(Nc2ccncc2S(=O)(=O)NC(=O)NC(C)C)c1`, for which the “activation (H2AX phosphorylation)” value was 1.44% [at 70.9 µM].

As to `Oc1ccccc1Cc1ccccc1O`, the “activation (H2AX phosphorylation)” value is -1.15%. Next, `CCCCCN(CCCOC)C(=O)C(CCC(=O)O)NC(=O)c1ccc(Cl)c(Cl)c1` (stereo not drawn): -2.04% [at 70.9 µM]; `NS(=O)(=O)c1ccccc1OC(F)(F)F`: 0.961%; `CC(=O)OCCCc1ccccc1`: -2.38%. With `CN[C@@H]1[C@@H](O)[C@@H](O[C@@H]2[C@H](O)[C@H](O[C@H]3OC(CN)=CC[C@H]3N)[C@@H](N)C[C@H]2N)OCC1(C)O` (stereo partly drawn), the “activation (H2AX phosphorylation)” value is 0.225% [at 70.9 µM]. With `CCC(C)(C)C1CCC(=O)CC1` the figure was -1.25%. Next, `Cc1ccccc1C`: 0.0706%; `NC(=O)NNC(N)=O`: -2.68%. Next, `CCCCCCCCCCCCCCCC(=O)NCCO`: -1.29% [at 70.9 µM].

On to `O=C(O)c1ccc(OCCN2CCCCC2)cc1`, for which the “activation (H2AX phosphorylation)” value was -2.26% [at 70.9 µM].

Consider `C=CCOc1c(Br)cc(Br)cc1Br`, for which the “activation (H2AX phosphorylation)” value is 1.3%. As to `O=CN1CCOCC1`, the “activation (H2AX phosphorylation)” value is -1.22%. Take `CCCCCCCCOC(C)=O`: the “activation (H2AX phosphorylation)” value is -3.73%.

For `CC(C)COC(=O)COc1ccc(Cl)cc1Cl`, the “activation (H2AX phosphorylation)” value is 0.779%. With `CCCCC(C)C(=O)O` (stereo not drawn) the figure was -2.46%; with `CCCCCCCCCCCCCCCCI`, 0.0964% [at 31.6 µM]. For `COc1ccc(NS(=O)(=O)c2ccc(N)cc2)nn1`, the “activation (H2AX phosphorylation)” value was 0.674% [at 70.9 µM]. Next, `O=c1[nH]c(=O)c2ccccc2o1`: -0.0577% [at 70.9 µM]; `CNCc1ccccc1`: 0.606% [at 70.9 µM]; `O=C(COCCOCCOCC(=O)Nc1c(I)cc(I)c(C(=O)O)c1I)Nc1c(I)cc(I)c(C(=O)O)c1I`: -0.161% [at 70.9 µM].

As to `CCCCCCCCCCC`, the “activation (H2AX phosphorylation)” value is -0.323%. With `C=CCOc1c(Br)cc(C(C)(C)c2cc(Br)c(OCC=C)c(Br)c2)cc1Br`, the “activation (H2AX phosphorylation)” value is -2.52% [at 70.9 µM]. Regarding `O=C(O)/C=C/c1ccccc1`, the “activation (H2AX phosphorylation)” value is 0.995%. With `C[C@H](CCC(=O)NCC(=O)O)[C@H]1CC[C@H]2[C@@H]3[C@H](O)C[C@@H]4C[C@H](O)CC[C@]4(C)[C@H]3C[C@H](O)[C@]12C` the figure was 0.0183%; with `CCCOC(=O)CCCCC(=O)OCCC`, 1.76%.

With `CN(C)CCOCCN(C)CCO`, the “activation (H2AX phosphorylation)” value was 0.563%. As for `CC(C)SCc1ccco1`, the “activation (H2AX phosphorylation)” value is -2.35% [at 70.9 µM].

Turning to `CCNC(=O)NCCCOc1cccc(CN2CCCCC2)c1`, the “activation (H2AX phosphorylation)” value was -0.0342% [at 70.9 µM].

In the case of `COc1cc(C=O)ccc1OC(=O)C(C)C`, the “activation (H2AX phosphorylation)” value was -2.46%. Next, `O=C(Oc1ccccc1C(=O)O)c1ccccc1O`: -0.608% [at 70.9 µM]. With `CCCCCCCCCCCCCCCCCCN(C)C` the figure was 3.53% [at 70.9 µM]; with `O=C(O)CCNC(=O)c1ccccc1`, -1.71% [at 70.9 µM]. Next, `CC(=O)Nc1ncc([N+](=O)[O-])s1`: 0.246% [at 70.9 µM]. With `COc1cccc2sc(N)nc12`, the “activation (H2AX phosphorylation)” value was -0.304%.
